Source: PubChem BioAssay (NCATS)
Results filed as inconclusive are left out. Values without a mark were called inactive. Calls come from the whole dose curve; as a rule, active = well fitted inhibition curve with a large enough effect; inconclusive = small, poorly fitted or top-dose-only effect; inactive = flat fitted curve, though single readings scatter.

Test system: not listed separately
Experiment: qHTS profiling for inhibitors of Plasmodium falciparum proliferation (AID 504749);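 note: 0% = DMSO vehicle and full inhibition = artemisinin control; nearly all actives have a fitted effect of over 60% in size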
Conditions: P. falciparum in erythrocytes, SYBR Green DNA, 72 h; at 28.7 µM (top of the series); parasite line B
Procedure, shortened: (§1)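 Fluorescence of SYBR Green-bound parasite DNA, read at 485/535 nm, served as the growth measure. Infected erythrocytes were cultured with compound 72 h; artemisinin (0.29 uM) and DMSO wells defined the normalization range.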

**Q.** With `COc1cc2c(cc1OC)CC(=O)N(CCCN(C)C[C@H]1Cc3cc(OC)c(OC)cc31)CC2` as the compound, how does the activity, negative = inhibition read?
**A.** -3.25%

**Q.** For `O=C(O)c1nc(=O)[nH]c(=O)[nH]1`, which activity, negative = inhibition is on record?
**A.** -28.2%

**Q.** For `CS(=O)(=O)c1ccc(C2=C(c3ccccc3)C(=O)OC2)cc1`, which activity, negative = inhibition is on record?
**A.** 18.5%

**Q.** With `CN1CCN2c3ncccc3Cc3ccccc3C2C1` (stereo unspecified) as the compound, how does the activity, negative = inhibition read?
**A.** 7.38%

**Q.** For `N#CC(c1ccc(Cl)cc1)c1c(Cl)cc(-n2ncc(=O)[nH]c2=O)cc1Cl` (stereo unspecified), which activity, negative = inhibition is on record?
**A.** -1.8%

**Q.** With `COc1ccnc(CS(=O)c2nc3ccc(OC(F)F)cc3[nH]2)c1OC` (stereo unspecified) as the compound, how does the activity, negative = inhibition read?
**A.** -10.6%

**Q.** With `N#Cc1c(N(CC(=O)O)CC(=O)O)sc(C(=O)O)c1CC(=O)O` as the compound, how does the activity, negative = inhibition read?
**A.** 0.836%

Test system: 3D7
Experiment: as above
Conditions: P. falciparum in erythrocytes, SYBR Green DNA, 72 h; series mostly up to 28.7 µM; activity, negative = inhibition: at the top concentration
Procedure, shortened: as §1

**Q.** For `COc1cc2c(cc1OC)CC(=O)N(CCCN(C)C[C@H]1Cc3cc(OC)c(OC)cc31)CC2`, which “activity, negative = inhibition” value is on record?
**A.** 0.153%

**Q.** Which “activity, negative = inhibition” value does the source give for `O=C(O)c1nc(=O)[nH]c(=O)[nH]1` here?
**A.** -15.1%

**Q.** With `CS(=O)(=O)c1ccc(C2=C(c3ccccc3)C(=O)OC2)cc1` as the compound, how does the “activity, negative = inhibition” value read?
**A.** -0.967%

**Q.** For `CN1CCN2c3ncccc3Cc3ccccc3C2C1` (stereo unspecified), which “activity, negative = inhibition” value is on record?
**A.** 2.91%

**Q.** Which “activity, negative = inhibition” value does the source give for `NS(=O)(=O)c1cc(Cl)c(Cl)c(S(N)(=O)=O)c1` here?
**A.** 8.65% [at 12.8 µM]

**Q.** With `N#CC(c1ccc(Cl)cc1)c1c(Cl)cc(-n2ncc(=O)[nH]c2=O)cc1Cl` (stereo unspecified) as the compound, how does the “activity, negative = inhibition” value read?
**A.** -9.01%

**Q.** With `COc1ccnc(CS(=O)c2nc3ccc(OC(F)F)cc3[nH]2)c1OC` (stereo unspecified) as the compound, how does the “activity, negative = inhibition” value read?
**A.** 0.376%

**Q.** With `N#Cc1c(N(CC(=O)O)CC(=O)O)sc(C(=O)O)c1CC(=O)O` as the compound, how does the “activity, negative = inhibition” value read?
**A.** 8.54%

**Q.** For `C=C1c2cccc(O)c2C(O)=C2C(=O)[C@@]3(O)C(O)=C(C(N)=O)C(=O)[C@@H](N(C)C)[C@@H]3[C@@H](O)[C@H]12`, which “activity, negative = inhibition” value is on record?
**A.** -27.6% [at 12.8 µM]
